# Assay results as given in ChEMBL document CHEMBL3988442, “University of Dundee, Small-Polar-MMV Screening Library” (2021).
# Key:
# [1] = target: T1, Aspartate--tRNA(Asp/Asn) ligase (Mycobacterium tuberculosis (strain ATCC 25618 / H37Rv)) (UniProt P9WFW3); assay: Assay for Asp RNA synthetase-1 from Mycobacterium tuberculosis; type: functional; set-up: scale not given: direction of the effect not stated beside the values; conditions: 30 µM; note: in the data most compounds retested in dose-response had high values
# T1 sequence (whole entry): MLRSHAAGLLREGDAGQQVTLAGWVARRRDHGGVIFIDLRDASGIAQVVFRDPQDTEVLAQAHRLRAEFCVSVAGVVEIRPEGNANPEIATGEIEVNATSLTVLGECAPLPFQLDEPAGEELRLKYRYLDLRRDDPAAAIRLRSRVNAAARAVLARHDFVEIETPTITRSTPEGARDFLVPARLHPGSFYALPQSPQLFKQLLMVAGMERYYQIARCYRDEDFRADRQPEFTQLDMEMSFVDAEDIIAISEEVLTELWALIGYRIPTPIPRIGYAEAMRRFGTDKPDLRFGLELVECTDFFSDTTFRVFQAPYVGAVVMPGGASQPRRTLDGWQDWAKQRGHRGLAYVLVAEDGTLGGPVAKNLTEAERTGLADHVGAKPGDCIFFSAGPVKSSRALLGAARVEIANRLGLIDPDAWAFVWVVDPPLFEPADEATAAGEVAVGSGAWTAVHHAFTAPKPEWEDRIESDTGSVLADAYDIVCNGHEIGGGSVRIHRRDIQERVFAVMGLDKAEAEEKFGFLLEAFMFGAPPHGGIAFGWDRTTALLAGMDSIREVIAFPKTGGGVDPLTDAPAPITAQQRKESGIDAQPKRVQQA
# [2] = target: Shiga toxin 2 (Escherichia coli O157:H7) (UniProt P09385+P09386); assay: E. coli 0.157:H7 Shiga Toxin SOP - stx2 screening assay; type: functional; set-up: scale not given: direction of the effect not stated beside the values; conditions: 30 µM
Compound,Percent Effect [1],Percent Effect [2]
CNc1nc2c(s1)C(c1c(F)cccc1Cl)CC(=O)N2 (stereo not drawn),61.3%,3.13%
Cn1cc(CN2CCC(F)(F)C3(CCN(c4cnccn4)C3)C2)cn1 (stereo not drawn),-3.65%,-4.7%
COc1ccc(CN2CCn3cc(Cn4cccn4)nc3C2)cc1,6.63%,-37.1%
Cc1ccc(CN2CCOC3(CCCN(C(=O)c4ccco4)C3)C2)s1 (stereo not drawn),4.58%,-29.2%
CS(=O)(=O)c1ccc(CNCC2CCN(CCO)CC2)cc1,9.49%,-31.9%
NC(=O)C1CCCN(Cc2c(-c3ccco3)[nH]c3ncccc23)C1 (stereo not drawn),10.6%,3.34%
CNCC(=O)N1CCCC(c2nccnc2Oc2cccc(F)c2)C1 (stereo not drawn),1.72%,4.34%
CN(Cc1ccsc1)C(=O)CN1CCOC(Cn2cccn2)C1 (stereo not drawn),0.463%,-18.6%
CC(C)c1nccn1-c1cccc(C2CCCN(C3CCCC3)C2)n1 (stereo not drawn),3.46%,3.04%
Clc1ccccc1CN1CCc2nc(C3CCCCN3)ncc2C1 (stereo not drawn),1.4%,-35.9%
Cc1cccc(-c2ccc(C(=O)NCC(C)(C)C(N)=O)c(=O)[nH]2)c1,7.72%,-21.6%
CC(NC(=O)CCOc1ccccc1Cl)c1nnc2n1CCC2 (stereo not drawn),-1%,22.6%
CCOC(=O)N1CCN(C(=O)c2sc(-c3ccccc3F)nc2C)CC1,3.76%,-8.58%
c1ccc(-n2ncc(CNC3CCc4ncnn4C3)n2)cc1 (stereo not drawn),1.39%,-16.9%
Cc1cnn(CC2CCCN2C(=O)c2ccc3nnc(C)n3c2)c1 (stereo not drawn),0.189%,-37.5%
COc1ncc(-c2nccn2CCN(C)C)cn1,-0.836%,-6.87%
O=C(O)c1ccc(S(=O)(=O)Nc2ccc(Cl)c(F)c2)c(F)c1,-0.533%,-14.1%
c1ccc(-c2nccc(CNCC3CCCN3c3cccnn3)n2)cc1 (stereo not drawn),0.1%,11.8%
CN(C)CCN1CCOCC2(C1)CN(Cc1ccsc1)CCO2 (stereo not drawn),6.63%,3.8%
